Source: PubChem BioAssay (National Center for Advancing Translational Sciences (NCATS))
AMA1-RON2 inh: inhibitors of Plasmodium falciparum AMA1-RON2 interaction; AlphaScreen AMA1-biotinylated RON2 peptide binding; Potency, µM (titrated, usually from 58.2 µM), hits mostly inhibitors; actives 0.2% (n = 360,000); AID 720542; further: nearly all actives have a fitted effect of over 45% in size
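AMA1 (3D7) with his tag at 25 nM final met compounds first, then biotinylated RON2 peptide at 25 nM; detection used donor plus acceptor beads, 10 µg/mL apiece, read by AlphaScreen after 30 min at room temperature.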
Pf growth 96h: P. falciparum growth inhibition at 96 hours; Potency, µM (highest dose often 28.7 µM), usual class: inhibitors; actives 6.9% (n = 320,000); P. falciparum luciferase reporter growth, 96 h
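Delayed-death screen, second-generation endpoint: infected erythrocytes, 2% hematocrit, 0.05% parasitemia final; 96 hours at 37 C, 5% CO2; luciferase detection reagent; luminescence decrease equals reduced growth.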
Cycloheximide cs: counter-screen hit for Shiga toxin inhibitors, cycloheximide. cell reporter, cycloheximide protein synthesis inhibition counterscreen. max response, %. actives 12% (n = 300,000); in the data active means max response mostly above about 13%, no sharp cut-off; inactive means mostly below about 14%; further: read at 38.3 µM for the half of the compounds with a filed dose
Shiga toxin inh: Shiga toxin inhibition; AID 2315; inhibition, % at 38.7 µM; actives 9.2% (n = 290,000); Vero cells, Shiga toxin protein synthesis inhibition reporter; in the data active means inhibition mostly above about 28%, no sharp cut-off; inactive means mostly below about 43%
SARS PLpro yeast-1: inhibitors of SARS-CoV papain-like protease in yeast; actives 0.19% (n = 330,000); S. cerevisiae expressing SARS-CoV PLpro, growth rescue; Potency, µM (series often up to 32.9 µM), actives largely listed as activators; calls by dose curve; further: nearly all actives have a fitted effect of over 55% in size
Pf growth 48h: inhibits P. falciparum growth in the first generation, 48 h; P. falciparum luciferase growth in erythrocytes, 48 h; Potency, µM (top dose mostly 28.7 µM), hits mostly inhibitors; actives 5.9% (n = 310,000)
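Erythrocytes infected with P. falciparum carrying an integrated firefly luciferase reporter (2% hematocrit, 0.1% parasitemia final) were exposed to compounds in RPMI 1640 with 0.5% Albumax at 37 C, 5% CO2. Growth inhibition was scored as reduced luminescence.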
SARS PLpro yeast-2: Rescues yeast growth by inhibiting SARS-CoV PLpro | shares compounds with SARS PLpro yeast-1 | yeast expressing SARS-CoV PLpro, growth phenotype rescue | calls only | actives 19% (n = 1,000) | AID 652038; call rule not given here
Hits are given with their value; i = inactive; ? = inconclusive; nt = no result given; + = active, no number; ! = not confirmed by another sample; [ ] = another dose, or the depositor's remark. These entries were drawn from the full list. Unless noted, the call rests on the fitted dose curve; in most records, active means well fitted curve in the direction sought with a large enough effect; inconclusive means small, poorly fitted or top-dose-only effect, or another doubt; inactive means no such curve, though single readings can be large; an effect the other way counts as inactive or inconclusive.

SMILES	AMA1-RON2 inh	Pf growth 96h	Cycloheximide cs	Shiga toxin inh	SARS PLpro yeast-1	Pf growth 48h	SARS PLpro yeast-2
C=C(C)c1cccc(C(C)(C)NC(=O)N2CCN(c3ccc(OC)cc3)CC2)c1	i[2.32 µM]	i	i	i	i	i	nt
COc1ccc(OC(=O)c2ccncc2)cc1	i	i	i	i	?	i	i
COc1cc2c(C(=O)NCCCN3CCN(c4cccc(Cl)c4)CC3)cn(C)c(=O)c2cc1OC	i	?	i	i	i	?	nt
CN(C)S(=O)(=O)c1cccc(NC(=O)c2ccc(Sc3nncn3C)c([N+](=O)[O-])c2)c1	i	?	i	i	i	?	nt
C/C(=N/NS(=O)(=O)c1ccc(C)cc1)c1cccc(NC(=O)c2cccc(Cl)c2)c1	i	i	i	i	i	i	nt
O=C1CN2CCC1C/C2=C\c1ccnc2c(Cl)cccc12 (stereo not drawn)	i	i	i	i	i	i	nt
CC(C)C(=O)NC(c1cccc([N+](=O)[O-])c1)c1ccc2cccnc2c1O (stereo not drawn)	i	i	i	i	3.16µM	3.7µM	i
O=C1CCN(Cc2ccccc2)C(=S)N1	i	nt	nt	nt	nt	nt	nt
Cc1ccnc(NC(=O)CCC(=O)N(CC(=O)NC2CCCCC2)CC2CCCO2)c1 (stereo not drawn)	i	nt	i	i	i	i	nt
CCOc1ccc(CNC(=O)C2CCN(S(=O)(=O)c3ccc4c(c3)CCCC(=O)N4)CC2)cc1	i	9.28µM	i	i	?	9.28µM	+
Cc1noc(C(=O)N2CC3(C)CC2CC(C)(C)C3)c1Cl (stereo not drawn)	i	?	i	i	4.47µM	nt	i
Cc1ccc([N+](=O)[O-])cc1NC(=O)C1CCN(S(C)(=O)=O)CC1	i	i	i	i	?	i	i
COc1cccc(C(NC(C)=O)c2nc(-c3ccccc3)cs2)c1 (stereo not drawn)	i	nt	nt	nt	nt	nt	nt
O=C(COc1ccccc1)NCc1nnc2c3ccccc3c(-c3ccccc3)nn12	i	?	i	i	nt	?	i
COc1cccc(N2CCN(C(=O)c3cccc(N4C(=O)NC5CC4(C)Oc4c(OC)cccc45)c3)CC2)c1 (stereo not drawn)	i	i	i	i	i	?	nt
Cc1cccc(NS(=O)(=O)c2cn(C)c(=O)n(C)c2=O)c1C	i	i	i	i	?	i	nt
Cc1ccc(Sc2nc3ccc(C)cn3c(=O)c2/C=N/O)cc1	i	i	i	i	i	i	nt
CCOC(=O)N1CCN(CC(O)COc2ccc3c(c2)CCC3)CC1 (stereo not drawn)	i	i	i	i	i	i	nt
CCN(CC)c1ccc(/C=N/Nc2nc(C)cc(=O)[nH]2)c(O)c1	i	1.9µM	i	i	4.5µM	1.9µM	i
O=C(CN1C(=O)C2C3C=CC(C3)C2C1=O)NCc1ccccc1 (stereo not drawn)	i	i	i	i	?	i	i
C/C(=N\NC(=S)NC1CCCCC1)c1ccc(C#N)cc1	i	i	i	i	15.8µM	i	+
CC1CC1C(=O)N(C)CC(=O)Nc1ccc(Cl)c(C(F)(F)F)c1 (stereo not drawn)	i	?	nt	nt	?	i	i
CCN(CC)S(=O)(=O)c1ccc(NC(=S)NC(=O)CC(C)C)cc1	i	?	i	i	nt	?	i
Cc1cccc(NC(=S)NC2CCCC2)c1	i[2.32 µM]	i	i	i	?	i	+
Cc1ccc(N(C(=O)c2ccc3c(c2)OCO3)C2C=CS(=O)(=O)C2)cc1C (stereo not drawn)	i	i	i	i	nt	i	i
SMILES	AMA1-RON2 inh	Pf growth 96h	Cycloheximide cs	Shiga toxin inh	SARS PLpro yeast-1	Pf growth 48h	SARS PLpro yeast-2
CC(c1ccccc1)n1cnc2ccccc21 (stereo not drawn)	i	i	i	i	i	i	nt
Oc1ccc(CN2CCN(c3ccccc3)CC2)c2cccnc12	i	i	i	i	11.2µM	7.38µM	i
CC(C)(C)c1ccc(C(=O)N/C(N)=N/c2nc3ccccc3o2)cc1	i	i	i	i	?	nt	i
CC(=O)NC(CC(=O)Nc1ccc(S(=O)(=O)NC2=NCCCCC2)cc1)c1ccccc1 (stereo not drawn)	i	i	nt	nt	?	i	i
O=C(NC1CCCCC1)c1cc(S(=O)(=O)N2CCCC2)ccc1Cl	i	i	i	i	i	i	nt
COc1cccc(/C=C/C(=O)OCC(=O)NC2CCCCCC2)c1	i	nt	nt	nt	nt	nt	nt
CCNC(=O)CN(c1ccccc1)S(=O)(=O)c1ccc(Cl)cc1	i	i	i	i	?	nt	?
CCOc1ccccc1CNC(=O)CCNC(=O)Cn1ccc2ccccc2c1=O	i	i	i	i	?	i	i
Cc1cc(C)cc(NC(=O)C(=O)NCc2ccccn2)c1	i	i	i	i	?	i	i
COc1ccc(OC)c(-c2csc(N3CCC(c4ccccc4)CC3)n2)c1	i	i	i	i	i	i[5.75 µM]	nt
CCN1CCN(S(=O)(=O)c2ccc(OC)c(NC(=O)c3ccccc3)c2)CC1	i	i	i	i	i	i	nt
O=C(Nc1nc(-c2ccccc2)cs1)c1ccc2c(=O)n3c(nc2c1)CCCCC3	i	?	i	i	?	i	i
Cc1ccc(C(NC(=O)C(C)C)c2cc([N+](=O)[O-])c3cccnc3c2O)cc1 (stereo not drawn)	i[2.32 µM]	i	i	i	?	i	?
S=C(NCCc1ccccc1)Nc1ccccn1	i	?	39.2	91.6	5.62µM	i	+
Cc1nc(NCCC(C)C)c2nnn(Cc3ccccc3)c2n1	i	i	i	i	i	i	nt
CC(C)C1Oc2ccccc2N(CC(=O)N(Cc2ccccn2)CC2CCCO2)C1=O (stereo not drawn)	i	i	i	i	1.78µM	i	i
Oc1ccc(CN2CCC(Cc3ccccc3)CC2)c2cccnc12	i	i	i	i	2.51µM	?	?
CCOC(=O)C(C(=O)Nc1ccc(C)cc1)C1CCCCC1 (stereo not drawn)	i	i	i	i	i	nt	nt
COc1ccc(OC)c(/C=N\NC(=O)c2ccc(COc3ccc(C)cc3[N+](=O)[O-])o2)c1	i	nt	nt	nt	nt	nt	nt
Cc1ccc(C(=O)OCC(=O)Nc2cc(S(=O)(=O)N3CCOCC3)ccc2C)cc1	i	i	i	i	i	i	nt
COc1ccc(C(C)NC(=O)c2ccccc2Cl)cc1OC (stereo not drawn)	i	i	i	i	11µM	i	+
CSc1ccc(C(O)c2ncc(-c3ccccc3F)[nH]2)cc1 (stereo not drawn)	i	nt	nt	nt	nt	nt	nt
CC(=O)Nc1cccc(-c2csc(C(C)(NC(C)=O)c3ccccc3)n2)c1 (stereo not drawn)	i	nt	nt	nt	nt	nt	nt
O=C(CSc1nc2nn(-c3ccccc3)c(=O)c-2c2n1CCCCC2)c1ccc(O)c(O)c1	i[11.6 µM]	?	nt	nt	7.08µM	9.28µM	i
O=C(CSCc1cccc(Br)c1)NC1CC1	i	i	i	i	?	i	i
CCc1nc2c(OCc3ccc(Cl)cc3Cl)cccn2c1N(C)C(=O)CC(C)C	i	nt	nt	nt	nt	nt	nt
